This is part of a sample that, as a whole, favours compounds with a hit. Of some 83,000 tested, about 20% had one in any assay.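 Negative percent growth values reflect cell death: -40 means 40% of the cells present at the start died, and -100 means all died.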 Unmarked numbers belong to inactive results. Calls of active or inactive are those of the source. Rule for the calls: active = growth percent below 10; inactive = the rest.
Columns and labels:
Test in all cases: NCI-60 one-dose screen, 48 h (100 = growth as untreated, 0 = no growth, -100 = all killed)
Details in all cases: 10 µM unless noted
DU-145 prostate = tested on: DU-145 prostate
K-562 leukemia = tested on: K-562 leukemia
MALME-3M melanoma = tested on: MALME-3M melanoma
MDA-MB-231 breast = tested on: MDA-MB-231 breast
RXF 393 renal = tested on: RXF 393 renal
SF-268 CNS = tested on: SF-268 CNS
SF-295 CNS = tested on: SF-295 CNS
SF-539 CNS = tested on: SF-539 CNS
UACC-257 melanoma = tested on: UACC-257 melanoma
M14 melanoma = tested on: M14 melanoma
HCT-15 colon = tested on: HCT-15 colon
HT29 colon = tested on: HT29 colon
SNB-75 CNS = tested on: SNB-75 CNS
SNB-19 CNS = tested on: SNB-19 CNS
U251 CNS = tested on: U251 CNS
PC-3 prostate = tested on: PC-3 prostate
SK-MEL-5 melanoma = tested on: SK-MEL-5 melanoma
UACC-62 melanoma = tested on: UACC-62 melanoma
LOX IMVI melanoma = tested on: LOX IMVI melanoma
SK-MEL-28 melanoma = tested on: SK-MEL-28 melanoma

| SMILES | growth (DU-145 prostate) | growth (K-562 leukemia) | growth (MALME-3M melanoma) | growth (MDA-MB-231 breast) | growth (RXF 393 renal) | growth (SF-268 CNS) | growth (SF-295 CNS) | growth (SF-539 CNS) | growth (UACC-257 melanoma) | growth (M14 melanoma) | growth (HCT-15 colon) | growth (HT29 colon) | growth (SNB-75 CNS) | growth (SNB-19 CNS) | growth (U251 CNS) | growth (PC-3 prostate) | growth (SK-MEL-5 melanoma) | growth (UACC-62 melanoma) | growth (LOX IMVI melanoma) | growth (SK-MEL-28 melanoma) |
| --- | --- | --- | --- | --- | --- | --- | --- | --- | --- | --- | --- | --- | --- | --- | --- | --- | --- | --- | --- | --- |
| O=Cc1c[nH]c2ccc(-c3csc4ccccc34)cc12 | 80% | 8.16% (active) | 44.4% | 45.7% | 45.3% | 44.5% | -22.6% (active) | 30.9% | 39.3% | 23.5% | 29% | 16.5% | 39.9% | 34.3% | 25.2% | 61.9% | 61% | 34% | 39.5% | 69.8% |
| CC1=CN2C(=O)C3C4=C(CCCC4)SC3N=C2CN1c1c(C)cccc1C (stereo not given) | 104% | 45.8% | 89.7% | 83.9% | 67% | 89.1% | 81.6% | 96.7% | 99.4% | 96.6% | 49.8% | 84% | 106% | 104% | 65% | 63.4% | 87.2% | 66.4% | 79.2% | 110% |
| CC(=O)N1N=C(c2ccc(Nc3nc(Nc4ccc(F)cc4)nc(Nc4ccc(F)cc4)n3)cc2)CC1c1cccc([N+](=O)[O-])c1 (stereo not given) | 106% | 76.7% | 91.3% | 84.6% | 81.4% | 103% | 482% | 92.9% | 115% | 94.1% | 91.7% | 48.5% | 21.8% | 92.5% | 86.7% | 70.9% | 78.8% | 92.6% | 87.9% | 74.4% |
| CN1C(=O)N(C)C2C1NN=c1s/c(=C\c3ccccc3)c(=O)n12 (stereo not given) | 55% | 20.3% | 51.3% | 68.9% | 54.7% | 57.8% | 34% | 45.1% | 54% | 31% | 27.1% | 77.8% | 11.5% | 45.4% | 42.1% | 28.2% | 41% | 42.2% | 44.6% | 63.2% |
| Clc1ccc(-c2c3ccc(=[N+]4CCCCC4)cc-3oc3cc(N4CCCCC4)ccc23)cc1 | -91.7% (active) | -34.1% (active) | -76.4% (active) | -81.7% (active) | -91.2% (active) | -89.6% (active) | -72.6% (active) | -93.4% (active) | -78.5% (active) | -92.7% (active) | -77.1% (active) | -82.3% (active) | -70.1% (active) | -90% (active) | -79.6% (active) | -71.2% (active) | -95.4% (active) | -87.1% (active) | -70.2% (active) | -91.4% (active) |
| CCN(CC)c1nc(SCC(=O)Nc2nc3ccc(C)cc3s2)nc(-c2ccccc2)c1C#N | 101% | 86.5% | 103% | 78% | 97.3% | 88.5% | 92.9% | 89.2% | 96.5% | 101% | 83.8% | 79.6% | 85.6% | 89.5% | 87.6% | 67% | 90.2% | 67.9% | 98% | 103% |
| Cc1ccc(-c2cc(-c3cccnc3)[nH]c(=O)c2C#N)cc1 | 110% | 108% | 112% | 109% | 105% | 99.3% | 102% | 99.9% | 108% | 112% | 103% | 107% | 85.2% | 97% | 101% | 110% | 105% | 96.9% | 96.9% | 109% |
| COc1ccc2[nH]c(O)c(/C=c3/cc4c(c(-c5cc(OC)c(OC)c(OC)c5)n3)=Nc3ccccc3-4)c2c1 | 73.9% | 31.7% | 94.8% | 31.7% | 43.1% | 72.9% | 76.9% | 84.1% | 88.5% | 49.2% | 46.8% | 35% | 78.8% | 84.4% | 61.4% | 44.7% | 52.2% | 80.7% | 64.8% | 83.1% |
| CCCCn1c(=O)c2c(nc3n2CCCN3CCc2ccc(OCC(=O)NCCN(CC)CC)cc2)n(CCCC)c1=O | 66.1% | -6.6% (active) | -52.9% (active) | 14.4% | 47.2% | 63.2% | -22.3% (active) | 54.7% | -39% (active) | -79.2% (active) | 1.38% (active) | 5.96% (active) | 44.6% | 65.3% | 24.6% | 47.7% | 28.3% | 20.7% | 11% | -36.4% (active) |
| Cc1ccccc1NC(=O)N/C(N)=N/c1nc(-c2cccc([N+](=O)[O-])c2)cs1 | 69.3% | 9.08% (active) | 33% | 50.4% | 56.7% | 64% | 15.8% | 41.1% | 51.5% | 19% | 24.8% | 17.1% | -9.74% (active) | 44.1% | 40.4% | 58% | 49.3% | 34.1% | -10.5% (active) | 54.1% |
| Cc1cccc(Cc2cnc(NC(=O)/C=C/c3ccco3)s2)c1 | 15.9% | 8.09% (active) | 54.8% | 56.5% | -0.566% (active) | 49.4% | 6.75% (active) | -19.9% (active) | 41.3% | 10.3% | 12.8% | 6.71% (active) | 16.8% | 52.2% | 20.6% | 27.2% | 11.2% | 28.1% | 18.8% | 62.2% |
| Cc1ccc2nc(C)c(-c3nnc(SCc4ccc(C#N)cc4)o3)n2c1 | 112% | 38% | 101% | 74.2% | 89.5% | 96.6% | 92.9% | 88.3% | 119% | 102% | 79.6% | 115% | 77.7% | 90.7% | 95.3% | 109% | 92.9% | 74.4% | 93.2% | 100% |
| COC(=O)c1ccc(C2Nc3ccc(S(=O)(=O)Nc4ccc(C)c(C)c4)cc3C3OCCC23)cc1 (stereo not given) | 100% | 40.8% | 77.4% | 83.9% | 101% | 78% | 77.4% | 96.2% | 79.6% | 94.1% | 71.2% | 83.7% | 79.1% | 78.2% | 71.5% | 82.4% | 58% | 65.3% | 93% | 99.5% |
| COc1cccc(-c2nc3sccn3c2-c2ccnc(NCCNS(=O)(=O)c3cccc(F)c3)c2)c1 | 29.7% | 19% | 46.6% | 64.6% | 39.9% | 37.8% | 15.5% | 70.7% | 44.6% | 33.3% | 25.1% | 27.9% | 27.4% | 59.2% | 45.4% | 14.1% | 2.05% (active) | -17.9% (active) | 32.7% | 56.1% |
| Cn1c(-c2c(N)n(Cc3ccc(C(F)(F)F)cc3)c3nc(C#N)c(C#N)nc23)nc2ccccc21 | -4.79% (active) | -30.7% (active) | -23.9% (active) | -13.2% (active) | 4.46% (active) | 43.3% | -27.5% (active) | 8.23% (active) | 6.78% (active) | 16.2% | 12.5% | 9.72% (active) | 15.1% | 21.3% | 5.09% (active) | -26.6% (active) | -10.4% (active) | 18.6% | 2.4% (active) | 28.8% |
